High-throughput results (PubChem BioAssay)
Compounds with a hit are over-represented: about 6.1% of the library has one in this group of screens.
VP16 counter = Gal4-VP16 reporter inhibition counter-screen; Drosophila S2 Gal4-VP16 UAS-luciferase, luminescence, 20 h; Potency, µM (top dose mostly 53.6 µM), inactives show at the highest dose activity, negative = inhibition, hits mostly inhibitors; hit rate 3.5% among 310,000;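 note: Gal4-VP16 expression switched on by copper sulfate through the metallothionein promoter; % is set by controls: 0 for no effect and ±100 for the full control effect; nearly all actives have a fitted effect of over 50% in size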
ATXN viability = cell viability loss in ATXN counter-screen. S2 cells (HEK-293 line with an ATXN2-luciferase reporter) viability, CellTiter-Fluor protease fluorescence, 24 h. Potency, µM (titrated, usually from 56.7 µM), most hits filed as cytotoxic. hit rate 0.49% among 400,000. AID 651635; note: nearly all actives have a fitted effect of over 40% in size
TGFb SMAD3 inh = blocks TGF-b signaling. HepG2 CAGA-GFP TGF-b/SMAD3 reporter, GFP fluorescence, 18 h; TGF-beta stimulated, 500 pg/mL final. hit rate 1.2% among 410,000. Potency, µM (series often up to 46.1 µM), for inactives: top-dose activity, negative = inhibition, actives largely listed as inhibitors. AID 588855; note: % is set by controls: 0 for no effect and ±100 for the full control effect; nearly all actives have a fitted effect of over 65% in size
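Per well, imaged GFP fluorescence of HEPG2 CAGA-GFP cells gives the signal; cells get compound, then TGF-beta (500 pg/mL final), 18 h at 37 degrees C; %Activity versus -TGF-beta and +DMSO controls.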
RORg inh = blocks mouse ROR gamma transcriptional activity; hit rate 5.4% among 310,000; AID 2551; Potency, µM (series often up to 53.6 µM), without a hit: at the highest dose activity change, negative = inhibition, actives largely listed as inhibitors; Drosophila S2 Gal4-RORgamma UAS-luciferase reporter, 20 h; note: % is set by controls: 0 for no effect and ±100 for the full control effect; nearly all actives have a fitted effect of over 60% in size
Target sequence (P51450 whole entry, looked up, the tested form may be a part): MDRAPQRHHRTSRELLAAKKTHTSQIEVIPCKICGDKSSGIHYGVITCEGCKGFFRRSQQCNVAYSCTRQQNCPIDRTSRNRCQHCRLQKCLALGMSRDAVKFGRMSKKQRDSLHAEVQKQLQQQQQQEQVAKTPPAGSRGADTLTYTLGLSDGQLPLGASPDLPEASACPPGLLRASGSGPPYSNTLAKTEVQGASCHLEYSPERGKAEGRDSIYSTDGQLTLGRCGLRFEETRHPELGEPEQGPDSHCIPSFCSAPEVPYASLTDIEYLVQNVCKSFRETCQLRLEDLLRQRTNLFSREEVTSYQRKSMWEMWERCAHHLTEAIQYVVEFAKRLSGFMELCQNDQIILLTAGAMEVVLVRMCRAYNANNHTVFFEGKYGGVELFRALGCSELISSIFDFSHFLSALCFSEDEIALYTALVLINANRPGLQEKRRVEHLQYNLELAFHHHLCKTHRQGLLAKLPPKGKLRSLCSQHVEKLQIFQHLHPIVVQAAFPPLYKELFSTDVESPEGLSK
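ROR gamma transcriptional activity was tracked as Gal4-UAS luciferase output in stably transfected Drosophila Schneider cells, with compound added 1 hr before 700 uM copper sulfate induction and a 20 hr ambient-temperature incubation.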
ATXN2 expr inh = ATXN2 expression inhibition. AID 1745845. hit rate 0.72% among 360,000. Potency, µM (highest dose often 57 µM), for inactives: top-dose activity change, negative = inhibition, usual class: inhibitors. HEK-293 ATXN2-luciferase reporter, luminescence, 24 h; note: % is set by controls: 0 for no effect and ±100 for the full control effect; nearly all actives have a fitted effect of over 55% in size
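qHTS (up to 57 uM final) was run with 24 h compound exposure of reporter cells at 37 °C. Each well was multiplexed: SteadyGlo luminescence measured ATXN2-luciferase expression after a fluorogenic Gly-Phe-AFC viability readout (25 uM final).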
HepG2 tox = HepG2 cytotoxicity, counter-screen for TGF-b inhibitors; AID 588856; hit rate 0.76% among 410,000; HepG2 CAGA-GFP viability, ATP luminescence, 18 h; Potency, µM (highest dose often 46.1 µM), inactives show at the highest dose activity change, negative = cytotoxicity, usual class: cytotoxic
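CellTiter-Glo luminescence gave cytotoxicity after 18 hours at 37 degrees C. The cells were HepG2 CAGA-GFP in 1% FBS DMEM, stimulated with 500 pg/mL TGF-beta after compound addition. %Activity was normalised to no-cell wells (complete cell-killing) and DMSO (no toxicity), and curves were fitted and classified.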
An asterisk follows results filed as active; i = inactive; ? = inconclusive; . = not tested or not shown; ! = not active in a repeat; [ ] = remark or other dose. Calls come from the whole dose curve; as a rule, active = well fitted curve in the direction sought with a large enough effect; inconclusive = small, poorly fitted or top-dose-only effect, or another doubt; inactive = no such curve, though single readings can be large; an effect the other way counts as inactive or inconclusive. Potency is the fitted concentration of half-maximal effect.

SMILES	VP16 counter	ATXN viability	TGFb SMAD3 inh	RORg inh	ATXN2 expr inh	HepG2 tox
C[C@]12CC[C@@H]3c4cc(O)c(O)cc4CC[C@H]3[C@@H]1CC[C@@H]2O	?	?	?	13µM*	-15%	-21%
Oc1c(Cl)cccc1Cl	6%	.	.	-2%	.	.
C=CC=O	-22%	.	.	-5%	.	.
Cc1ccsc1/C=N/NC(=O)c1cccc(S(=O)(=O)Nc2ccccc2Cl)c1	3.2µM*	i	-5%	2.5µM*	1%	-17%
COc1ccc2c3c1O[C@H]1[C@@H](O)C=C[C@H]4[C@@H](C2)NCC[C@@]341	.	i	.	.	.	.
CCc1c(C(=O)C(N)=O)c2c(OCC(=O)O)cccc2n1Cc1ccccc1	.	.	.	.	-2%	.
CC(C)c1cccc(C(C)C)c1OCCn1ccnc1	?	i	-16%	22µM*	6%	1%
C=C(C=O)C[C@@H]1C[C@H](O)C2OC3C[C@]4(C)OC5/C=C\CC6OC7C(CC=CCC6OC5CCCC4OC3CC2O1)OC1CC2OC3CC(=O)OC3C[C@@H](C)C[C@@]2(C)OC1C[C@@H]7C (some centres undefined)	-5%	1.8µM*	?	?	1.6µM*	.
c1ccc2c(c1)OCC(C1=NCCN1)O2 (centres undefined)	-1%	13µM*!	?	16µM*!	?	-66%
CC1O[C@@H](O[C@@H]2C(O)C[C@H](O[C@@H]3C(O)C[C@@H](OC4CC[C@@]5(C)C6CC[C@]7(C)C(C8=CC(=O)OC8)CC[C@@]7(O)C6CC[C@@H]5C4)OC3C)OC2C)CC(O)[C@H]1O (some centres undefined)	3%	.	.	3.2µM*	.	.
Cc1cccc(-n2c(C)n[nH]c2=S)c1C	?	i	-6%	16µM*	-14%	-3%
O=c1[nH]c2ccccc2n1C1CCN(C(CCc2ccccc2)c2nnnn2Cc2ccccc2)CC1 (centres undefined)	.	8.9µM*	?	.	8.9µM*	-91%
Clc1nc(Cl)nc(Cl)n1	-4%	.	.	0%	.	.
CC(C)(O)/C=C/C(=O)C(C)(O)C1C(O)CC2(C)C3CC=C4C(C=C(O)C(=O)C4(C)C)C3(C)C(=O)CC12C (centres undefined)	.	2.4µM*	?	.	?	-57%
[CH3][Hg][Cl]	0.71µM*	.	.	0.89µM*	.	.
COC(=O)C1=C(C(=O)OC)SC2(S1)C(C(=O)OC)=C(C(=O)OC)Sc1c2ssc1=O	.	14µM*	?	.	18µM*	-107%
O=C1CN2CCOC2(c2ccccc2Cl)c2cc(Cl)ccc2N1 (centres undefined)	.	i	.	.	5%	.
COc1cc(/C=N/n2cnnc2)ccc1OC(=O)N(C)C	3%	i	9%	?	-4%	2%
C=C(C)CCl	3%	.	.	2%	.	.
COc1cc(/C=C/[N+](=O)[O-])ccc1OC(=O)c1cccnc1	3.5µM*	?	-3%	6.3µM*	.	6%
ClCCCN1CCN(c2cccc(Cl)c2)CC1	.	i	.	.	0%	.
O[N+]1=CC=CCC1=S.On1ccccc1=S.[Zn]	0.5µM*	.	.	0.32µM*	.	.
COc1ccc(C(O)P(=O)(OC(C)C)OC(C)C)cc1 (centres undefined)	-2%	i	?	4%	.	4%
N[C@@H](Cc1ccc(Oc2cc(I)c(O)c(I)c2)c(I)c1)C(=O)O	.	i	.	.	3%	.
ClC(Cl)Br	-6%	.	.	-2%	.	.
NC(Cc1ccc(C(F)(F)F)cc1)c1csc(Nc2nncc3ccccc23)n1 (centres undefined)	.	?	?	.	?	-79%
C[C@H]1O[C@@H](O[C@H]2[C@@H](O)C[C@H](O[C@H]3[C@@H](O)C[C@H](O[C@H]4CC[C@]5(C)C6CC[C@]7(C)[C@@H](C8=CC(=O)OC8)CC[C@]7(O)C6CC[C@@H]5C4)O[C@@H]3C)O[C@@H]2C)C[C@H](O)[C@@H]1O (some centres undefined)	-12%	.	.	2.5µM*	.	.
CCN[C@@H](C)Cc1ccccc1	.	i	.	.	12%[116 µM]	.
O=C(CCS(=O)(=O)c1ccccc1)Nc1nnc(-c2ccco2)o1	?	i	0%	?	1%	-4%
Cc1cccc(CN2C(=O)CN=C(c3ccccc3)c3cc(Cl)ccc32)c1	.	.	16µM*	.	.	-41%
